Screening results as filed in PubChem BioAssay.
In the library only some 4.1% were active in any assay of this set; here they are far more common.
Bfl-1 A1 inh = inhibitors of the anti-apoptotic protein A1, read as caspase activation. MEF A1-2A-BIM cells, Caspase-Glo 3/7 luminescence, 3 h; percent of clofoctol response, vehicle zero. caspase activation, % (test concentration not listed). hit rate 0.066% among 330,000;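 active = over half of replicate activation scores above 10%, or exactly half above 10 with the replicate mean above 10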
aSyn UTR inh = MLPCN primary screen, SNCA 5' untranslated region; inhibition, % (tested at 7.5 µM); hit rate 0.82% among 300,000; alpha-synuclein 5'UTR reporter, inhibitor activity; AID 1813; in the data active = inhibition above about 60%;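 also: H4 neuroglioblastoma cells stably carrying SNCA 5'UTR luciferase fusion; 0% = DMSO wells and 100% = positive control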
Beta apoptosis = beta cell apoptosis inhibition; AID 435005; hit rate 0.8% among 300,000; protection from apoptosis, % (test concentration not listed); INS-1E cytokine-induced death, ATP luminescence, 48 h; percent of positive-control rescue, neutral wells zero;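 active = Every replicate reaches about 75%, or at least half do and their mean reaches it too, limit read from the data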;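 also: 0% = cytokine-treated negative control wells and 100% = positive control rescue; higher means more ATP so stronger rescue from cytokine killing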
Mdm2 MdmX PPI = human Mdm2/MdmX binding inhibition | inhibition, % at 8 µM | hit rate 3% among 330,000 | SaOS-2 split-luciferase Mdm2/MdmX complementation, luminescence | O15151+Q00987;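 active = inhibition of at least 50% at 8 µM in the primary screen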
Target sequence (O15151 whole entry, looked up): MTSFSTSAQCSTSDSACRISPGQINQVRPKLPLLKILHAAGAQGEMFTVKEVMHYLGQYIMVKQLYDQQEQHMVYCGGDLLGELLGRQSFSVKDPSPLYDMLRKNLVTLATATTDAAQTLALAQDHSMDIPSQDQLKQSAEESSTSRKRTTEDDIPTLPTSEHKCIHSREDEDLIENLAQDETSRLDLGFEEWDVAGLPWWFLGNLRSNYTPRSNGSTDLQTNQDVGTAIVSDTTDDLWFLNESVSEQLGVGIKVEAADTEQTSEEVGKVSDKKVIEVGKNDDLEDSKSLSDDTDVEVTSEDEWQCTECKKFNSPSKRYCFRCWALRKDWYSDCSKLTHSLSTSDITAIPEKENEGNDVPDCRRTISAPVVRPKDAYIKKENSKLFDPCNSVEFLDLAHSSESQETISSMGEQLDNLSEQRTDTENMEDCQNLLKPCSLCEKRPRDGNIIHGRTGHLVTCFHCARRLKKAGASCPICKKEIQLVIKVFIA
Target sequence (Q00987 whole entry, looked up): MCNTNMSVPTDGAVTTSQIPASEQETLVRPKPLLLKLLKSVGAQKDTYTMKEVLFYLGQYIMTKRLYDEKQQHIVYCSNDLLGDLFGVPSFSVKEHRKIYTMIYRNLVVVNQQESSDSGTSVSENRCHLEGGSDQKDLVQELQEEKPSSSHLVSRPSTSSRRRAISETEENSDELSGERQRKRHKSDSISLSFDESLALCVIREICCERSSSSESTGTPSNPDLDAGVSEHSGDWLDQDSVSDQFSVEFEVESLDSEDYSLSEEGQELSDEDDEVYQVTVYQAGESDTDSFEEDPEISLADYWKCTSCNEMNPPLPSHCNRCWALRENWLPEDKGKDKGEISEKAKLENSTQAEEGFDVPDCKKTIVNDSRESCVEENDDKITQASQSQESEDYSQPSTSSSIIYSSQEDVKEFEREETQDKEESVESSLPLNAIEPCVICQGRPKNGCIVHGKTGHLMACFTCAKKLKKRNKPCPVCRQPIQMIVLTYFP
CSC inhib = cancer stem cell inhibition. cancer stem cell-like cells viability, luminescence. inhibition, % at 7.5 µM. hit rate 1.1% among 300,000. AID 2717; in the data active = inhibition above about 75%; tested in HMLE shEcad cells
Mdm2-MdmX conf = human Mdm2/MdmX binding inhibition, confirmed | inhibition, % at 8 µM | luminescent assay | hit rate 55% among 10,000 | shares compounds with Mdm2 MdmX PPI | AID 489028; in the data active = inhibition above about 40%
FLuc counter = full-length luciferase inhibition in Mdm2/MdmX counter-screen | shares compounds with Mdm2 MdmX PPI | AID 504607 | inhibition, % at 8 µM | hit rate 77% among 6,200 | SaOS-2 full-length luciferase counterscreen, luminescence;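 active = mean inhibition at 8 µM reaching about 37%, which flags the compound as non-specific, limit read from the data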;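 also: p53-null SaOS-2 cells with luciferase driven by a doxycycline-inducible promoter; compound on cells about two nights before reading with doxycycline added after day one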
* marks the source's active call; other numbers are inactive results; ? = inconclusive; / = no result shown.

SMILES | Bfl-1 A1 inh | aSyn UTR inh | Beta apoptosis | Mdm2 MdmX PPI | CSC inhib | Mdm2-MdmX conf | FLuc counter
O=C(Cc1sc(-c2ccccc2Cl)nc1-c1ccccc1)Nc1ccccc1 | -0.3 | -13.0 | 4.6 | 72.2* | 2.8 | 24.9 | /
COc1ccc(/C=N/OCC(=O)N=Nc2c(O)[nH]c3ccc(Br)cc23)cc1OC | 0.0 | -29.0 | -7.3 | 10.2 | -9.9 | / | /
CCN(C(=O)COC(=O)c1cccs1)c1c(N)n(Cc2ccccc2)c(=O)[nH]c1=O | 0.6 | 3.8 | / | 7.3 | -2.5 | / | /
CSCCC(NC(=O)COc1ccccc1)C(=O)OCc1ccc([N+](=O)[O-])cc1 (centres undefined) | 0.3 | 4.8 | -3.6 | 9.4 | -11.3 | / | /
COc1ccc(CCNC(=O)c2cccnc2Cl)cc1OC | -0.8 | -6.8 | -9.9 | -2.8 | -18.1 | / | /
CCc1ccc2[nH]c(=O)c(CN(CCCN3CCOCC3)C(=O)Nc3ccc(Cl)cc3)cc2c1 | 1.7 | 12.5 | 4.8 | 33.7 | -1.4 | / | /
N/C(=N\OC(=O)c1cccc(F)c1)c1ccccn1 | -0.4 | 23.0 | 8.4 | -84.8 | -4.8 | / | /
Oc1ccc(CN2CCCCC2)c2cccnc12 | 0.7 | ? | 5.3 | 49.9 | 23.3 | / | /
Brc1ccc(-c2noc(-c3ccccn3)n2)o1 | -12.9 | -1.7 | -0.1 | -53.2 | 3.4 | / | /
CCOC(=O)c1cc(NC(=O)c2ccccc2)c(=O)n2c1oc1ccccc12 | 0.4 | 9.9 | 11.3 | 56.1* | -3.7 | 7.1 | /
COc1ccc(C)cc1Nc1c2c(nc3ccccc13)CCC2 | 0.5 | 68.3* | 20.9 | 59.2* | 64.2 | 59.0* | 87.2*
Cc1nn(CC(C)C)c2sc(C(=O)NC3CC(C)(C)NC(C)(C)C3)cc12 | 0.2 | -1.6 | -1.9 | 31.1 | -0.2 | / | /
COc1cc2[nH]c3c(N4CCN(c5ccc(Cl)cc5)CC4)ncnc3c2cc1OC | 0.0 | -9.5 | 28.9 | 53.2* | -8.1 | 30.6 | /
C=CCC[C@H](Cc1ccc(F)cc1)C(=O)O[C@H](CNC(=O)[C@@H](CC=C)CC(=O)N(CCO)Cc1ccccc1)c1ccccc1 | 0.3 | / | 17.3 | 63.3* | 96.5* | 32.0 | /
Cc1cccc(C(=O)O/N=C(\N)c2ccccn2)c1 | -9.0 | 70.1* | 9.7 | 65.1* | -5.4 | 63.0* | 99.6*
COc1ccc(NC(=O)C(=O)NCCC2CCCCN2S(=O)(=O)c2cccs2)cc1 (centres undefined) | 0.2 | 3.3 | / | 52.5* | 43.3 | 73.3* | 74.8*
COc1ccc(OC[C@@H](O)CNC(=O)c2cccc3c2C(=O)c2ccc(-c4ccc(F)cc4OCc4ccccc4)cc2S3(=O)=O)cc1 | 0.4 | / | 0.4 | 13.1 | / | / | /
Cc1cc(C)c2c(CC(=O)NC3CCS(=O)(=O)C3)coc2c1 (centres undefined) | 0.5 | 2.6 | -5.0 | -3.0 | -2.1 | / | /
Cc1ccc(C(=O)O/N=C(\N)c2ccccn2)cc1 | -7.2 | 65.3* | -0.7 | 90.6* | 16.9 | 89.3* | 34.0
CCc1ccc(N=C2N=C(N)c3ccccc32)cc1 | 1.2 | -98.4 | -7.8 | 55.2* | -3.4 | -8.7 | /
COc1cc(C(=O)Nc2nc(-c3ccc(Cl)cc3)c(C)s2)ccc1OCC(=O)Nc1ccc(F)cc1 | -0.6 | 11.3 | 11.7 | 77.9* | 55.8 | 65.8* | 70.7*
CCCn1c2ccccc2c2nnc(SC(CC)C(=O)Nc3sc4c(c3C#N)CCCC4)nc21 (centres undefined) | 0.3 | 27.8 | 17.5 | 53.9* | 12.4 | 23.1 | /
COc1ccc(/C(C)=N/OCC(=O)N=Nc2c(O)[nH]c3ccc(Br)cc23)cc1 | -1.3 | 8.0 | -4.7 | 52.6* | 2.0 | -4.7 | /
O=C(c1ccccc1F)N1CCN(C(=O)C2CC2)CC1 | 0.8 | 3.4 | / | 17.9 | 61.6 | / | /
Nc1nc(Cl)nc(N(c2ccccc2)c2ccccc2)n1 | 0.9 | 2.3 | -9.6 | 1.8 | -9.2 | / | /
SMILES | Bfl-1 A1 inh | aSyn UTR inh | Beta apoptosis | Mdm2 MdmX PPI | CSC inhib | Mdm2-MdmX conf | FLuc counter
Cc1ccccc1CN1C(=O)/C(=C\c2ccc(C(=O)NCCN3CCOCC3)cc2)Sc2ccccc21 | 0.5 | -3.4 | -4.1 | 45.1 | 26.0 | / | /
CC(C)N(Cc1ccccc1)S(=O)(=O)c1cccs1 | 0.7 | -4.2 | / | 17.9 | / | / | /
CCOc1ccc(-n2nnnc2-c2nc3ccccc3s2)cc1 | 0.2 | -49.4 | 13.2 | 74.4* | 14.7 | 48.7* | 88.5*
CC(C)NC(=O)COc1coc(CN2CCN(c3ccccc3)CC2)cc1=O | 1.5 | 1.7 | / | -4.9 | -13.9 | / | /
CCc1nc(CNC(=O)C2CCC(=O)N(Cc3ccccc3F)C2)no1 (centres undefined) | / | 13.0 | / | 6.4 | / | / | /
CCCCN(C(=O)c1ccc(S(=O)(=O)N2CCC(C)CC2)cc1)C1CCS(=O)(=O)C1 (centres undefined) | -0.1 | 22.3 | 2.4 | 13.2 | -10.4 | / | /
COc1cccc(N2CCN(c3ncnc4c3[nH]c3ccc(F)cc34)CC2C)c1 (centres undefined) | 0.7 | 47.1 | 109.7* | 98.4* | -9.1 | 100.2* | 1.1
COC(=O)[C@H]1[C@H]2C[C@@H]3c4[nH]c5cc(OC)ccc5c4CCN3C[C@H]2C[C@@H](OC(=O)/C=C/c2cc(OC)c(OC)c(OC)c2)[C@@H]1OC | -0.3 | / | 4.4 | 63.9* | 4.4 | 36.5 | 70.0*
ONC(=Nc1ccccc1Cl)c1c(F)cccc1F | 0.6 | 34.0 | -0.2 | 0.4 | 15.7 | / | /
CC1CN(S(=O)(=O)c2ccc(C(=O)Nc3nnc(-c4ccccn4)o3)cc2)CC(C)O1 (centres undefined) | -0.1 | -11.5 | -6.3 | 6.8 | -6.3 | / | /
O=C(COc1ccc(Cl)cc1Cl)NN=C1c2ccccc2-c2ccccc21 | -0.1 | -16.3 | -6.6 | 81.9* | 3.1 | 20.1 | /
N=c1c(C(=O)NCC2CCCO2)cc2c(=O)n3ccccc3nc2n1Cc1ccccc1Cl (centres undefined) | -0.4 | 8.4 | 25.8 | 64.1* | -12.1 | 25.9 | /
Cc1cc(Nc2nc3ccccc3nc2Cl)n(-c2ccccc2)n1 | 0.5 | -87.8 | -13.8 | 63.9* | / | 58.7* | 40.9*
O=C(Nc1ccc(OC(=O)c2ccccc2)c(-c2nc3ccccc3s2)c1)c1ccccc1 | 1.1 | -59.2 | 2.1 | 67.9* | -5.7 | 31.7 | /
COc1cccc2cc(-c3cc(=O)oc4cc(C)c(OCC(C)=O)cc34)oc12 | 0.7 | -13.1 | 10.0 | 54.5* | 12.8 | -13.7 | /
CCOc1cc(-c2c(C#N)c(N)nc3c2CCCC3)ccc1O | 1.0 | 36.9 | 8.0 | 34.4 | / | / | /
CCN1/C(=C/c2ccc3cc(C)ccc3[n+]2CC)Sc2cc(C)c(C)cc21 | / | / | / | 80.8* | / | 85.0* | 39.1*
O=C(N/N=C/c1ccc(Cl)cc1)c1cc(-c2cccnc2)nc2ccccc12 | 0.3 | 43.3 | 20.0 | 39.2 | 43.6 | / | /
O=C(Nc1nnc(-c2ccccc2)s1)c1ccccc1F | -1.3 | -151.8 | 1.1 | -67.0 | 6.1 | / | /
COc1ccc(C2CC(c3ccccc3OC(C)=O)=NN2C(=O)/C=C/c2ccccc2)cc1OC (centres undefined) | -1.0 | 26.1 | 14.6 | 41.4 | 37.7 | / | /
CC(C)NC(=O)c1ccccc1NC(=O)/C=C/c1cccc([N+](=O)[O-])c1 | 1.0 | 63.0* | 113.4* | 75.3* | 96.0* | 11.2 | /
